Screening results deposited in PubChem BioAssay by several laboratories.
Gli-Sufu antag = Gli-Sufu pathway antagonism. AID 588413. inhibition, % at 5 µM. actives 0.74% (n = 340,000). Sufu-KO-LIGHT fibroblasts, Gli luciferase reporter luminescence;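 active = inhibition above about 55%, limit read from the data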;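 note: 0% = DMSO-treated cells and 100% = wells with medium but no cells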
NCOA3 inh = inhibits human SRC3 coactivator; Q9Y6Q9; HEK293 GAL4-SRC3 luciferase reporter, luminescence; inhibition, % at 3.6 µM; actives 0.17% (n = 360,000); AID 588352;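 active = inhibition above a per-campaign cutoff, the mean of all compounds plus 3 SD, cut at about 60% in these data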;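 note: 0% = DMSO-treated cells and 100% = gossypol-treated cells at 36 µM; higher means less SRC3-driven luciferase light from the GAL4 reporter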
NR5A2 inv ag = inverse agonists of human LRH-1 (NR5A2). O00482. HEK293T StAR-luciferase reporter, LRH-1 transfected, 24 h. inhibition, % at 3.6 µM. actives 0.13% (n = 360,000). AID 602396;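 active = inhibition above the mean inhibition of all tested compounds plus 3 SD, cut at about 73% in these data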;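 note: 0% = DMSO wells and 100% = reporter-only cells lacking LRH-1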
SRC1 inh = inhibitors of human steroid receptor coactivator 1 (SRC1); HEK293 GAL4-SRC1 luciferase reporter, luminescence; inhibition, % at 3.6 µM; actives 0.12% (n = 360,000);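 active = inhibition above the campaign mean plus 3 SD, with each screening campaign given its own cutoff, cut at about 60% in these data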;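 note: 0% = DMSO treated cells and 100% = gossypol at 36 µM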
NR2F2 inh = blocks human COUP-TFII nuclear receptor; P24468; HEK293T NGFI-A luciferase reporter, luminescence; inhibition, % at 8.6 µM; actives 0.7% (n = 370,000); AID 686940;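 active = inhibition above a per-plate cutoff, mean inhibition of test wells between control levels plus 3 SD, cut at about 38% in these data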;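 note: cells cotransfected with COUP-TFII expression vector driving the NGFI-A reporter; 0% = median of COUP-TF2 test wells and 100% = reporter-only cells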
NCOA2 inhibitor = human SRC2 (NCOA2) inhibition. HEK293 GAL4-SRC2 luciferase reporter, luminescence. inhibition, % at 9 µM. actives 0.17% (n = 370,000). AID 651957;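 active = inhibition above the mean inhibition of all tested compounds plus 3 SD, set per campaign, cut at about 52% in these data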;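 note: 0% = DMSO treated cells and 100% = cells given Gossypol at 36 µM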
VP16 Luc counter = inhibits VP16 reporter, flagging COUP-TFII antagonist hits; shares compounds with NR2F2 inh; HEK293 Gal4-VP16 luciferase reporter, luminescence; inhibition, % at 8.5 µM; actives 25% (n = 2,500); AID 687007; in the data active = inhibition above about 13%
COUP-TFII conf = confirmation of human COUP-TFII (NR2F2) inhibitors; AID 687008; shares compounds with NR2F2 inh; HEK293 NGFI-A luciferase reporter, luminescence; actives 45% (n = 2,500); inhibition, % at 8.5 µM;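 active = mean inhibition over three repeats above a set limit taken from the earlier primary screen, cut at about 38% in these data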;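 note: 100% = cells given the luciferase reporter alone without the COUP-TF2 vector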
* marks the source's active call; other numbers are inactive results; ! = a repeat was not active. A selection: hits, their analogues and other compounds. The true share with any hit is near 1.3%.

What do the screens show for `CN(C)c1ccc(/C=C/c2nc3ccccc3s2)cc1`?
Gli-Sufu antag: 22; NCOA3 inh: 64*; NR5A2 inv ag: 41; SRC1 inh: 56; NR2F2 inh: 69*; NCOA2 inhibitor: 54*; VP16 Luc counter: 52*; COUP-TFII conf: 82*

What do the screens show for `O=C(Nc1ccn(Cc2ccccc2F)n1)c1ccc(COc2ccc(Br)cc2)cc1`?
Gli-Sufu antag: -20; NCOA3 inh: 21; NR5A2 inv ag: 33; SRC1 inh: 11; NR2F2 inh: 73*; NCOA2 inhibitor: 21; VP16 Luc counter: -11; COUP-TFII conf: 47*

Results for Cc1ccc(NC(=O)C(=O)NCC2CCCO2)cc1C (stereo not drawn) ?
Gli-Sufu antag: -34; NCOA3 inh: -63; NR5A2 inv ag: -85; SRC1 inh: -93; NR2F2 inh: -39; NCOA2 inhibitor: -24

Results for O=C(NCc1ccncc1)c1ccc(-c2ccc(F)c(F)c2)c2ccoc12 ?
NCOA3 inh: 8; NR5A2 inv ag: 32; SRC1 inh: 22; NR2F2 inh: 70*; NCOA2 inhibitor: -1; VP16 Luc counter: 6; COUP-TFII conf: 41*

Results for COc1cc2c(NCCCCCCO[N+](=O)[O-])ncnc2c(OC)c1OC ?
NR2F2 inh: 16; NCOA2 inhibitor: 6

Results for COC(=O)CCCNC(=O)CCc1nnc(-c2ccc(-c3ccccc3)cc2)o1 ?
Gli-Sufu antag: -16; NCOA3 inh: -14; NR5A2 inv ag: -23; SRC1 inh: -10; NR2F2 inh: 52*; NCOA2 inhibitor: 57*; VP16 Luc counter: 12; COUP-TFII conf: 11

What do the screens show for `CC(C)N(C[C@@H]1CSCCS(=O)(=O)N1)C1CCCCC1`?
NR2F2 inh: 3; NCOA2 inhibitor: -18

What do the screens show for `C#CCN1CC(COc2ccccc2)Oc2cccc(Oc3ccc(SC)c(C)c3)c2S1(=O)=O` (stereo not drawn)?
NR2F2 inh: -4; NCOA2 inhibitor: 9

Results for O=S(=O)(c1ccccc1)N1CCC(O)(CSc2ccc(F)cc2)CC1 ?
Gli-Sufu antag: 17; NCOA3 inh: 23; NR5A2 inv ag: 27; SRC1 inh: 12; NR2F2 inh: 40*; NCOA2 inhibitor: 35; VP16 Luc counter: 2; COUP-TFII conf: 27

Results for CN1CCN(c2ccc(NC(=O)COc3ccccc3[N+](=O)[O-])cc2)CC1 ?
Gli-Sufu antag: 12; NCOA3 inh: -8; NR5A2 inv ag: 5; SRC1 inh: 0; NR2F2 inh: 2; NCOA2 inhibitor: -9

What do the screens show for `Cc1cccc(OCC(=O)Nc2ccc(N3CCN(C(=O)c4ccco4)CC3)cc2)c1`?
Gli-Sufu antag: 25; NCOA3 inh: 23; NR5A2 inv ag: 20; SRC1 inh: -24; NR2F2 inh: 64*; NCOA2 inhibitor: 2; VP16 Luc counter: 1; COUP-TFII conf: 34

What do the screens show for `COc1ccc(C(=O)Nc2ccc3nc(N4CCOCC4)sc3c2)cc1OC`?
Gli-Sufu antag: 1; NCOA3 inh: 5; NR5A2 inv ag: 9; SRC1 inh: -26; NR2F2 inh: 10; NCOA2 inhibitor: -5

What do the screens show for `C=CCC1(CC=C)CCCN1C(=O)c1cc(COc2ccc(C)nc2)on1`?
Gli-Sufu antag: 77*; NCOA3 inh: 2; NR5A2 inv ag: 21; SRC1 inh: -10; NR2F2 inh: 57*; NCOA2 inhibitor: -8; VP16 Luc counter: -47; COUP-TFII conf: 55*

What do the screens show for `CN(C)S(=O)(=O)N1CCC(Oc2ccc(C(=O)NC3Cc4ccccc4C3)cc2)CC1`?
Gli-Sufu antag: 8; NCOA3 inh: -2; NR5A2 inv ag: -11; SRC1 inh: -5; NR2F2 inh: 23; NCOA2 inhibitor: -4

How did CCN(CC)CCCNC(=O)CC1Oc2ccccc2NC1=O (stereo not drawn) do in these assays?
NR2F2 inh: 20; NCOA2 inhibitor: -15

Results for COC(=O)c1ccc(COc2cccc3c2CCN(Cc2ccccc2)C3=O)o1 ?
Gli-Sufu antag: 1; NCOA3 inh: -5; NR5A2 inv ag: 14; SRC1 inh: -21; NR2F2 inh: 18; NCOA2 inhibitor: 1

What do the screens show for `CN(C)c1ccc(CCc2ccc(N)cc2)cc1`?
Gli-Sufu antag: 16; NCOA3 inh: 15; NR5A2 inv ag: 10; SRC1 inh: -4; NR2F2 inh: 59*; NCOA2 inhibitor: 45; VP16 Luc counter: 40*; COUP-TFII conf: 19

Results for O=C(Nc1ccc(Oc2cccnc2)nc1)c1ccc(C(F)(F)F)cc1 ?
Gli-Sufu antag: 3; NCOA3 inh: 40; NR5A2 inv ag: 29; SRC1 inh: 23; NR2F2 inh: 66*; NCOA2 inhibitor: 28; VP16 Luc counter: 2; COUP-TFII conf: 38*

Results for COc1ccc(-c2cnc3c(NC(C)=O)cc(-c4cccc(NS(C)(=O)=O)c4)cn23)cc1OC ?
NCOA3 inh: 1; NR5A2 inv ag: 18; SRC1 inh: -13; NR2F2 inh: 99*; NCOA2 inhibitor: -3; VP16 Luc counter: -1; COUP-TFII conf: -8

How did CCC(NC(=O)CCc1c(C)c2cc3c4c(oc3cc2oc1=O)CCCC4)C(=O)O (stereo not drawn) do in these assays?
Gli-Sufu antag: 16; NCOA3 inh: 11; NR5A2 inv ag: 4; SRC1 inh: 13; NR2F2 inh: 40*; NCOA2 inhibitor: 65*; VP16 Luc counter: 46*; COUP-TFII conf: 42*

What do the screens show for `COc1ccc(NS(=O)(=O)c2cccc(C(=O)NN=Cc3ccc(OC)cc3OC)c2)cc1`?
Gli-Sufu antag: -6; NCOA3 inh: -2; NR5A2 inv ag: -1; SRC1 inh: 0; NR2F2 inh: 38*; NCOA2 inhibitor: 9; VP16 Luc counter: -7; COUP-TFII conf: -5

How did CCCCCCCCN1C(=O)[C@@H](CC(=O)N2CCN(C(=O)c3ccco3)CC2)C[C@@]2(C(=O)OC)C1=C[C@H](C1CCCC1)O[C@@H]2C do in these assays?
NR2F2 inh: 17; NCOA2 inhibitor: -10

What do the screens show for `Cc1ccc(CN2CCc3c(OCc4ccc(F)cc4)cccc3C2=O)cc1`?
Gli-Sufu antag: 14; NCOA3 inh: 16; NR5A2 inv ag: 3; SRC1 inh: 10; NR2F2 inh: 22; NCOA2 inhibitor: 13
